Consider 107 molecules from ChEMBL document CHEMBL4513216, “Probing the Open Global Health Chemical Diversity Library for Multistage-Active Starting Points for Next-Generation Antimalarials” (ACS Infect Dis, 2020).

Hit rate of the full screen: of about 69,000 compounds, about 8,600 (12%) showed an effect of 50% or more. Many of the other results were omitted from the sample, so strong results are more common in it than they were.

The assay relates to Plasmodium berghei. Kind of assay: Screen against P. berghei liver stage (PbLuc), transformed with Luciferase, at 10uM. The format is functional, HepG2. The note with it: tested at 10 uM.
On to `CC(NC(=O)Nc1nccs1)C(=O)NC1CCCC1` (configuration not stated), for which the INHIBITION is listed as 40.2%.
The value for `Cc1cc(C(=O)N2CCCC(c3nncn3C)C2)no1` (configuration not stated) was 36.5%; that for `Cc1nc(C)c2c(n1)CCN(C(=O)C1(C#N)CC1)CC2` was 23.1%; that for `Cc1cc(Cc2ccccc2C)cc(C2CCCNC2)n1` (configuration not stated) was -11.4%.
The value for `CC(=O)N1CCc2c(nc(N(C)C)nc2NCCCn2ccnc2C)C1` was 71.3%.
`COc1ccc(-c2cc(C3(O)CCN(C)CC3)on2)cc1`: the INHIBITION is 19.3%.
The value for `COc1c(CNC(c2ccccc2F)c2nccn2C)c(C)nn1C` (configuration not stated) was 2.95%; that for `Cc1n[nH]c2c1C(c1ccsc1)SCC(=O)N2` (configuration not stated) was 19.7%; that for `CCS(=O)(=O)N1CCC2(CN(C(=O)c3cn(C)cn3)C2)C1` was -28.2%.
The value for `Cc1cc(C(=O)N2CCC(O)(Cn3c(C)cc4ccncc43)CC2)on1` was 9.05%; that for `COc1ccc(-n2cc3nc(N)[nH]cc-3c2=O)cc1Cl` was 43.3%; that for `Cc1cnc(NCc2csc(C(C)C)n2)nc1-c1cnn(C)c1` was 58.5%.
For the molecule `Cc1cc(C2CCCN(CCCS(N)(=O)=O)C2)n[nH]1` (configuration not stated), the INHIBITION is 16.8%.
The value for `CC(=O)N1CCN(Cc2c(C)sc3ccccc23)CC(O)C1` (configuration not stated) was 35.4%.
Then `Cc1cc(C(=O)N2CCc3ncnc(-c4cnn(C)c4)c3CC2)no1`, with 0.618%.
Then `O=C(C1CC1)N1CC[C@H]2[C@@H]1CCC(=O)N2c1ccccc1`, with 12.1%; and `CCCS(=O)(=O)NCc1cccnc1Oc1ccc(C)c(F)c1F`, with 50.3%.
On to `COC(C)C(=O)NS(=O)(=O)c1ccc(F)c(C(F)(F)F)c1` (configuration not stated), for which the INHIBITION is given as 19.5%.
Take `CSCC1CCN(C(=O)Cn2ncc(N3CCCCC3)cc2=O)CC1`: the INHIBITION is 40.7%.
Consider `CC(=O)Nc1cccc(Cn2nc(C)nc2C)c1`, for which the INHIBITION is 39.7%.
Then `Cc1nnc(C(C)N(C)Cc2c(C)nn(-c3ccccc3C)c2C)o1` (configuration not stated), with 59.2%.
The value for `Cc1ccc(C)c(S(=O)(=O)CCN2CCCC2Cn2cccn2)c1` (configuration not stated) was 4.93%; that for `Cn1cc2c(n1)C(CNCc1ccco1)OCC2` (configuration not stated) was 15.4%.
In the case of `O=C(CCc1nc(-c2cccnc2)no1)NCC1CCN(C2CC2)C1` (configuration not stated), the INHIBITION is listed as 11%.
Then `Cc1ncsc1C(=O)N1CCC(c2ccc3c(NC(C)C)n[nH]c3n2)C1` (configuration not stated), with -3.94%.
Take `O=C(CSc1ccncc1)NC1CC(=O)N(CCc2ccccc2)C1` (configuration not stated): the INHIBITION is listed as -15.9%.
For `Cc1cc(Cl)ccc1C(=O)C1CCCN(Cc2cnc(N(C)C)s2)C1` (configuration not stated), the INHIBITION came to 83%.
Then `O=C(CN1CCOC(Cn2cccn2)C1)Nc1cccnc1` (configuration not stated), with 10.7%.
`C=C(C)COc1cccc(C(=O)N2CCC3(CCOCC3)CC2)c1`: the INHIBITION is 52.6%.
The value for `CCC1(CC)CC(=O)N(CC(O)c2ccc(Cl)cc2)C1=O` (configuration not stated) was 7.3%; that for `Cc1cc(O)nc(C2CCCN(Cc3ccncc3)C2)n1` (configuration not stated) was 27.3%.
For the molecule `CN(C)c1ccc(CCCNC(=O)NCC(O)c2ccsc2)cc1` (configuration not stated), the INHIBITION is recorded as 8.92%.
Then `CC(C)(C)c1n[nH]c(C2CN(CCc3ccncc3)CCO2)n1` (configuration not stated), with 57.5%; and `O=C(c1ccnnc1)N1CCC2(CC1)CCN(C(=O)c1cccnc1)C2`, with 16.8%.
Turning to `O=S(=O)(N1CCCC1)N1C[C@@H](c2cccc(F)c2)[C@@H]2NCCCCC[C@H]21`, the INHIBITION was determined as 43.6%.
The value for `O=C(C1CCC1)N1CCC(c2ncc3c(n2)CCNC3)CC1` was -12.9%; that for `O=S1(=O)COCCN1Cc1ccc(F)c(C(F)(F)F)c1` was 19.4%; that for `CCN1CCn2c(C)cnc2C12CCN(C(=O)C(C)C)CC2` was -40.5%.
Then `O=C(Nc1cccc(N2CCCC2)c1)N[C@H](CCO)c1ccccc1`, with 19.8%; and `CN(Cc1cnccn1)S(=O)(=O)c1ccc(C(F)(F)F)nc1`, with 75.5%.
For `CN1CCN(c2ncc3c(=O)n(Cc4ccco4)ccc3n2)CC1`, the INHIBITION is on record as 41.3%.
Then `Cc1[nH]c2ccccc2c1-c1ccnc(NCCN2CCCCC2)n1`, with 61.9%.
The value for `CN(Cc1cccnc1)Cc1cncc2c1CCN(c1ccccn1)C2` was 51.2%; that for `CC1CN(C)CCN1C(=O)c1cnn(-c2ccc(Cl)cc2)c1` (configuration not stated) was 66.1%.
Take `COCCN1CCC2(CC1)CN(C(=O)c1ccccc1)CCO2`: the INHIBITION is recorded as 39.5%.
The value for `CNC(=O)[C@@H]1[C@@H](c2ccccc2)CN2CCN(Cc3cccs3)C[C@H]12` was 41.1%; that for `Cn1ncc2c(NCCOCc3ccccc3)nc(C3CCCC3)nc21` was 71.2%; that for `CCc1ncc(C(=O)NCCN(C)S(C)(=O)=O)cn1` was 43.2%.
The value for `Cc1ccccc1CSc1nc(N)cc(N2CCOC(C(N)=O)C2)n1` (configuration not stated) was -19.2%; that for `O=C(NC1CC1)N1Cc2[nH]nc(COc3cccnc3)c2C1` was -4.02%; that for `CCCc1nnc(N2CCN(c3cccc(C)c3C)CC2)o1` was 30.1%.
Regarding `CS(=O)(=O)NCCC(=O)Nc1ccccc1N1CCc2ccccc21`, the INHIBITION was 40.5%.
With `CSc1cccc(CN(C)C(=O)Cn2ncc(N(C)C)cc2=O)c1`, the INHIBITION is 4.64%.
The value for `c1cc(-c2nn3c(CN4CCOCC4)nnc3s2)ccn1` was 26.7%.
On to `CCOCC(O)CN1CCN(C(=O)c2ccsc2)CC1` (configuration not stated), for which the INHIBITION was 43.4%.
The value for `Cc1ccc(NC(=O)c2ccc(=O)n(CC(=O)NC3CCCC3)n2)cc1` was 16.2%; that for `CCCN1CCC(CC(=O)NCc2cc(O)ncn2)CC1` was 28.7%; that for `O=C1CCN(CCS(=O)(=O)c2ccc(Cl)cc2)CCN1` was 7.43%.
With `Cc1ccc(C(C(=O)NCc2cc(C)[nH]n2)N(C)C)cc1` (configuration not stated), the INHIBITION worked out at 31.4%.
Then `Fc1ccc(Cc2cccc(C3CCN(C4CCOCC4)CC3)n2)cc1`, with 72.3%.
Consider `CN(Cc1ccc([S+](C)[O-])cc1)c1ccc(Br)cn1` (configuration not stated), for which the INHIBITION was found to be 43.7%.
As to `Cc1ccc(NC2COC3(CCN(CC(C)C)CC3)C2)nn1` (configuration not stated), the INHIBITION is given as 46.7%.
The value for `CC(C)CNC(=O)Cc1cnc(-n2cccc2)s1` was 28.3%; that for `CCc1cnc(N2C[C@@H]3C[C@H](C(=O)N(C)C)[C@H](C2)O3)nc1` was -46.9%.
Then `O=C(NCc1cnc2n1CCN(Cc1ccoc1)C2)c1ccno1`, with 63.8%; and `CN(C)[C@@H]1CO[C@H](CNC(=O)c2ccccc2)[C@H]1O`, with 53%; and `O=C(Nc1ccccc1)N1C2CCC(O)(CC2)C1CO` (configuration not stated), with 44.9%.
The value for `CNc1snc(C)c1C(=O)N1CCCC(n2ccnc2)C1` (configuration not stated) was 33.8%; that for `Cc1cc(NC(=O)N2CCN(C)CC2C)n(C)n1` (configuration not stated) was 40.5%.
On to `COc1ccc(Cl)cc1CC(=O)NS(=O)(=O)c1ccc(C(N)=O)cc1`, for which the INHIBITION is recorded as -18%.
Then `CCOC(=O)[C@H]1CNC[C@@H]1C(F)(F)F`, with 35.6%; and `Cc1cccc2c1cnn2CCCNC(=O)C(C)C`, with 0.139%; and `COc1ccc2c(c1)ncn2C[C@]1(O)CCCN2CCCC[C@@H]21`, with 58.5%.
Then `Cc1nnc(NC(=O)NCc2ccc(OC(C)C)nc2)s1`, with 21.5%.
Turning to `Cc1nnc(C2Cc3ccccc3CN2Cc2c(C)noc2C)o1` (configuration not stated), the INHIBITION was found to be 19.5%.
Regarding `O=S(=O)(Nc1c(F)cccc1N1CCCC1)c1cncc(F)c1`, the INHIBITION came out at 27.6%.
Then `Cc1nccn1-c1ccc(C(C)NCc2ncc[nH]2)cc1` (configuration not stated), with 50%; and `CC(C)N(Cc1cccc(Cl)c1)Cc1nc2c(cnn2C)c(=O)[nH]1`, with 15.6%; and `O=C(NC1CCCc2nc(N3CCCCC3)ncc21)C1CCCC1` (configuration not stated), with 40%.
For `CC1(C)Cc2ccc(C(=O)NC3CCOCC3)c(O)c2O1`, the INHIBITION is -42.8%.
The value for `COc1cnc(N2CCN(C)CC2)nc1-c1ccnn1C` was 20.8%; that for `Cc1ccc(CN(CC(=O)NC2CCOCC2)c2ccc(F)cc2)o1` was 67.8%; that for `Cc1ccc(S(=O)(=O)N2CCCC3(CCCN3S(C)(=O)=O)C2)cc1F` (configuration not stated) was -21.1%.
As to `CCCNC(=O)Nc1cccc2c1CCN(S(C)(=O)=O)C2`, the INHIBITION was found to be -9.48%.
Take `CCN(CC)CCNC(=O)c1cc(C(C)C)nc(N2CCCC2)n1`: the INHIBITION came to 15.8%.
Take `CNC(=O)C1(CCCc2cnccn2)CCN1Cc1ccc(C)cc1` (configuration not stated): the INHIBITION stood at 24.585%.
As for `Cn1ccc2ccc(C(=O)N3CCN(C(=O)N4CCOCC4)CC3)cc21`, the INHIBITION came to 40.1%.
As to `Cc1cnn(CC2CCCCN2Cc2nccn2CC(F)(F)F)c1` (configuration not stated), the INHIBITION came out at -61.4%.
The value for `COc1ccc(C(=O)Nc2ccccc2C(C)C)c(OC)n1` was -17.2%.
Then `CCc1cnccc1C(=O)Nc1ccc(C(N)=O)nc1`, with 25.1%.
The value for `CN(CC1CC1)c1ccc2ccc(C(=O)NCCc3ccccc3)cn12` was 38.3%; that for `Cc1csc(N2CCN(CC(=O)Nc3nncs3)CC2C)n1` (configuration not stated) was 40.9%.
Consider `FC1(F)CCN(Cc2cccnc2)CC12CCN(c1ccccn1)C2` (configuration not stated), for which the INHIBITION came to 68.2%.
Take `CC(=O)N1CCOCC(Cc2ccc3c(ccn3C(C)=O)c2)C1` (configuration not stated): the INHIBITION was 12.59%.
Then `CC(=O)NCC1CCN(C(=O)NCCc2ccc(Cl)s2)CC1`, with 13.3%.
As for `CC(C)(C)C(=O)NCC(=O)Nc1cccnc1`, the INHIBITION is given as 45.5%.
The value for `O=C1CC2(CCCCN2C(=O)c2cccs2)CN1CC1CC1` (configuration not stated) was 11.2%; that for `CC(NC(=O)NCCCc1n[nH]c(N)c1C#N)c1ccc(F)c(F)c1` (configuration not stated) was -23.8%.
Then `COCCN1CC2(CCCN(c3ncc(Cl)cc3F)C2)CCC1=O` (configuration not stated), with 78.5%.
For `CS(=O)(=O)NCCCN1CCCC1c1ccccc1` (configuration not stated), the INHIBITION is listed as 9.25%.
Then `CCCc1nc(CN2CCCCC2Cn2cncn2)cs1` (configuration not stated), with 30.6%; and `COCCC(=O)N1CCC(c2cc(O)n(C)n2)C1` (configuration not stated), with 0.301%.
Consider `CCS(=O)(=O)N1CCC2(CC1)CC(Oc1ccccn1)CO2` (configuration not stated), for which the INHIBITION is 0.547%.
The value for `Cc1nc(-c2ccc(CO)cc2)cc(C2CCNCC2)n1` was 23.9%.
Then `O=C(NC[C@]12COC[C@H]1CN(Cc1ccncc1)C2)c1ccco1`, with 18.2%.
Then `NC(=O)c1ccc(N2CCCCC2)c(NC(=O)c2cc(Br)ccc2F)c1`, with 86.8%.
`O=C(NS(=O)(=O)c1cc(Cl)ccc1Cl)c1cccc2c1OCCO2`: the INHIBITION worked out at -31.3%.
